{"source": "the supplement of paper PMC6555819", "data": [{"system": "PPARa:RXRa (NR concentration 270 nM, RXRa partner concentration 90 nM)", "test": "PBM binding z-score (relative to random genomic background probes); higher = stronger binding; sequences stand for … in GC…GCGATTGACAGCGTAGAATGAAGG", "how_it_was_run": "(§1)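 Probes were double-stranded and carried 34-nt variable regions with direct-repeat seeds, single-nucleotide variants, half-site ablations and random human genomic background sequences, printed on custom Agilent 4×180K protein-binding microarrays. Arrays were incubated 1 h with ligand-free nuclear receptor dimers in PBS pH 7.4, 2% milk, 0.02% Triton X-100, 1 mM DTT, 0.2 mg/mL BSA and 0.4 mg/ml salmon testes DNA. Antibodies against each partner (one per run) detected binding, and scanned fluorescence was regression-normalized. Binding z-scores use the random background probes as reference.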", "values": [{"sequence": "TCTCGGAGGACACGAAAGTCAGAGCTTTCCAGAG", "PBM binding z-score": 0.0493}, {"sequence": "TCAGACAGGTGAAGTTAACTCAGGTACGCAGTCG", "PBM binding z-score": 1.17}, {"sequence": "CCTAGTTGATCAGGAGGTCACACACCGGATATGA", "PBM binding z-score": 4.19}, {"sequence": "ACAGATAGGTGATGAAGGTAACTCAGGCTATCAT", "PBM binding z-score": 0.548}, {"sequence": "GTTATTAGTTGAAAGGGCAACCGAATGATTCTCG", "PBM binding z-score": 3.14}, {"sequence": "AATACAGGGTCACTAGGGCAGAGTAGGTACGAAT", "PBM binding z-score": 5.86}, {"sequence": "GATACAGGGTCAAGTCCAGAGTACGCGTATTGAT", "PBM binding z-score": 5.77}, {"sequence": "CGTCAAAGTCCAACTAAGGTAACGTAAAGCACGC", "PBM binding z-score": 0.088}, {"sequence": "CTCGAAAGGTCGGTTGAGATGAGTATACGGATAA", "PBM binding z-score": 2.34}, {"sequence": "CCGACTGGTGCATAAGGTTACCATAAGCCAGCCC", "PBM binding z-score": 1.04}, {"sequence": "TCTTGTAGATCAATAGAGGTTAAGATAGTGCGCT", "PBM binding z-score": 1.99}, {"sequence": "ACTAGCAGGCCAAGTTTGGCTCACTCAAACAAAG", "PBM binding z-score": -0.363}, {"sequence": "ATAATGAGGTTATTAAGATCAGGGAATTGCGGTC", "PBM binding z-score": 2.81}, {"sequence": "TCTTGTAGATCAATAGAGGTTATGAAAGTGCGCT", "PBM binding z-score": 1.9}, {"sequence": "ATCACTAGGTAAAGTTCAGTGAAAGATCGATAGA", "PBM binding z-score": 2.22}, {"sequence": "CGAACGAGGGCATGAGTTCATAGCAAATGCCGAT", "PBM binding z-score": 3.24}, {"sequence": "CCTTACGGGTCACGAGGGTATAGCACGACGAGCG", "PBM binding z-score": 5.73}, {"sequence": "CCGACTGGGGCAAGGTTACCATTACGCACAGCCA", "PBM binding z-score": 1.75}, {"sequence": "TTACCAAGGTGAAAGGTCGTGGATGCACGCCTTG", "PBM binding z-score": 5.66}, {"sequence": "CCAGACATGTGAGAAGGTAACTCAGCCTCGATTA", "PBM binding z-score": -0.106}, {"sequence": "TCTATTAGTTGAAGGGCAATCGACGAGTCCGTTT", "PBM binding z-score": 0.795}, {"sequence": "ATCGAAAGGTCGTGAGGTGAGTATACAGAAAGGC", "PBM binding z-score": 4.95}, {"sequence": "TGTCAAAGTTCAAAGGTAATGTAAGTATCCACAC", "PBM binding z-score": 5.66}, {"sequence": "ATCGAGAGGTCGACGAGGTGAGTATACACCGTTT", "PBM binding z-score": 3.36}, {"sequence": "TAGCCTAGGTCAGATCGGCCCAGTATACGCTATA", "PBM binding z-score": 1.87}, {"sequence": "GGAACGAGGGCAAGCTGATAGCAGAGTTTGATGG", "PBM binding z-score": 1.37}, {"sequence": "CCTATTAGTTGACCATAAGTGCAACCGAAGCTCG", "PBM binding z-score": 0.517}, {"sequence": "CCTAGTTGGTCAAGGTCACAGACGCTATAGGTAC", "PBM binding z-score": 4.38}, {"sequence": "ATTAGTTGGTCAGCTGAGGTCACACACAATTCGG", "PBM binding z-score": 3.96}, {"sequence": "AGAACGAGGGCACGCTGAGTTGATCGCAGAGTAG", "PBM binding z-score": 2.16}, {"sequence": "CCGAGTAGGTTATCGGGCATTCAGGCAACGGTGA", "PBM binding z-score": 1.32}, {"sequence": "TCTAGTTGGTCAAAGGTCGCACACTCGAAATGCG", "PBM binding z-score": 5.33}, {"sequence": "TCTGCTAGGTCAACGATGGTCAGCTGATCTGCTA", "PBM binding z-score": 3.35}, {"sequence": "CGAACTAGGTCATTGACATGACAGTGAATAGTAA", "PBM binding z-score": 4.88}, {"sequence": "ATCTCTAGGTAAAGATAGCTCAGTGAATGCAAAT", "PBM binding z-score": -0.203}, {"sequence": "TCTTGTGGATCAACAGGAGGTTAAGAAAGATCGA", "PBM binding z-score": 1.19}, {"sequence": "TGAATGAGGTTAAAGATGAGGGAACGTGGCGTCG", "PBM binding z-score": 3.65}, {"sequence": "TGAATGAGGTTAAAGATCAGCGAACGTGGCGTCG", "PBM binding z-score": 4.55}, {"sequence": "CCAGTCAGGTGAGAAGGTAACTCAGCCTCGATTA", "PBM binding z-score": 0.601}, {"sequence": "TCTTGTAGATCAATAGAGGTTACGAAAGTGCGCT", "PBM binding z-score": 2.12}]}, {"system": "PPARg:RXRa (NR concentration 180 nM, RXRa partner concentration 90 nM)", "test": "PBM binding z-score (relative to random genomic background probes); higher = stronger binding; sequences stand for … in GC…GCGATTGACAGCGTAGAATGAAGG", "how_it_was_run": "as §1", "values": [{"sequence": "TCTCGGAGGACACGAAAGTCAGAGCTTTCCAGAG", "PBM binding z-score": -0.000671}, {"sequence": "TCAGACAGGTGAAGTTAACTCAGGTACGCAGTCG", "PBM binding z-score": 0.534}, {"sequence": "CCTAGTTGATCAGGAGGTCACACACCGGATATGA", "PBM binding z-score": 2.24}, {"sequence": "ACAGATAGGTGATGAAGGTAACTCAGGCTATCAT", "PBM binding z-score": 0.643}, {"sequence": "GTTATTAGTTGAAAGGGCAACCGAATGATTCTCG", "PBM binding z-score": 3.9}, {"sequence": "AATACAGGGTCACTAGGGCAGAGTAGGTACGAAT", "PBM binding z-score": 8.85}, {"sequence": "GATACAGGGTCAAGTCCAGAGTACGCGTATTGAT", "PBM binding z-score": 5.91}, {"sequence": "CGTCAAAGTCCAACTAAGGTAACGTAAAGCACGC", "PBM binding z-score": 0.536}, {"sequence": "CTCGAAAGGTCGGTTGAGATGAGTATACGGATAA", "PBM binding z-score": 0.617}, {"sequence": "CCGACTGGTGCATAAGGTTACCATAAGCCAGCCC", "PBM binding z-score": 0.64}, {"sequence": "TCTTGTAGATCAATAGAGGTTAAGATAGTGCGCT", "PBM binding z-score": 0.479}, {"sequence": "ACTAGCAGGCCAAGTTTGGCTCACTCAAACAAAG", "PBM binding z-score": -0.294}, {"sequence": "ATAATGAGGTTATTAAGATCAGGGAATTGCGGTC", "PBM binding z-score": 1.91}, {"sequence": "TCTTGTAGATCAATAGAGGTTATGAAAGTGCGCT", "PBM binding z-score": 0.356}, {"sequence": "ATCACTAGGTAAAGTTCAGTGAAAGATCGATAGA", "PBM binding z-score": 2.59}, {"sequence": "CGAACGAGGGCATGAGTTCATAGCAAATGCCGAT", "PBM binding z-score": 2.37}, {"sequence": "CCTTACGGGTCACGAGGGTATAGCACGACGAGCG", "PBM binding z-score": 6.45}, {"sequence": "CCGACTGGGGCAAGGTTACCATTACGCACAGCCA", "PBM binding z-score": 2.79}, {"sequence": "TTACCAAGGTGAAAGGTCGTGGATGCACGCCTTG", "PBM binding z-score": 9.46}, {"sequence": "CCAGACATGTGAGAAGGTAACTCAGCCTCGATTA", "PBM binding z-score": 0.462}, {"sequence": "TCTATTAGTTGAAGGGCAATCGACGAGTCCGTTT", "PBM binding z-score": 0.0366}, {"sequence": "ATCGAAAGGTCGTGAGGTGAGTATACAGAAAGGC", "PBM binding z-score": 4.06}, {"sequence": "TGTCAAAGTTCAAAGGTAATGTAAGTATCCACAC", "PBM binding z-score": 8.55}, {"sequence": "ATCGAGAGGTCGACGAGGTGAGTATACACCGTTT", "PBM binding z-score": 1.95}, {"sequence": "TAGCCTAGGTCAGATCGGCCCAGTATACGCTATA", "PBM binding z-score": 1.07}, {"sequence": "GGAACGAGGGCAAGCTGATAGCAGAGTTTGATGG", "PBM binding z-score": 0.979}, {"sequence": "CCTATTAGTTGACCATAAGTGCAACCGAAGCTCG", "PBM binding z-score": 0.672}, {"sequence": "CCTAGTTGGTCAAGGTCACAGACGCTATAGGTAC", "PBM binding z-score": 3.54}, {"sequence": "ATTAGTTGGTCAGCTGAGGTCACACACAATTCGG", "PBM binding z-score": 2.32}, {"sequence": "AGAACGAGGGCACGCTGAGTTGATCGCAGAGTAG", "PBM binding z-score": 1.93}, {"sequence": "CCGAGTAGGTTATCGGGCATTCAGGCAACGGTGA", "PBM binding z-score": 1.8}, {"sequence": "TCTAGTTGGTCAAAGGTCGCACACTCGAAATGCG", "PBM binding z-score": 10.3}, {"sequence": "TCTGCTAGGTCAACGATGGTCAGCTGATCTGCTA", "PBM binding z-score": 2.72}, {"sequence": "CGAACTAGGTCATTGACATGACAGTGAATAGTAA", "PBM binding z-score": 7.61}, {"sequence": "ATCTCTAGGTAAAGATAGCTCAGTGAATGCAAAT", "PBM binding z-score": 0.422}, {"sequence": "TCTTGTGGATCAACAGGAGGTTAAGAAAGATCGA", "PBM binding z-score": 0.00768}, {"sequence": "TGAATGAGGTTAAAGATGAGGGAACGTGGCGTCG", "PBM binding z-score": 3.77}, {"sequence": "TGAATGAGGTTAAAGATCAGCGAACGTGGCGTCG", "PBM binding z-score": 5.87}, {"sequence": "CCAGTCAGGTGAGAAGGTAACTCAGCCTCGATTA", "PBM binding z-score": 0.294}, {"sequence": "TCTTGTAGATCAATAGAGGTTACGAAAGTGCGCT", "PBM binding z-score": 0.4}]}]}
